Common to all, as to assay: NCI-60 one-dose screen, 48 h (100 = growth as untreated, 0 = no growth, -100 = all killed)
One assay relates to HCT-15 colon. The note with it: 10 µM.
The test system of the next assay is HT29 colon. The note with it: 10 µM.
The next assay concerns SNB-75 CNS. The note with it: 10 µM.
Another assay deals with SNB-19 CNS. The note with it: 10 µM.
A further assay has as its system U251 CNS. The note with it: 10 µM.
The next assay relates to PC-3 prostate. The note with it: 10 µM.
In the next assay the test system is SK-MEL-5 melanoma. The note with it: 10 µM.
Another assay concerns UACC-62 melanoma. The note with it: 10 µM unless noted.
A further assay has as its system LOX IMVI melanoma. The note with it: 10 µM.
A further assay has as its system SK-MEL-28 melanoma. The note with it: 10 µM.

About 83,000 compounds went through this panel and 20% of them were active in at least one assay; those are over-represented in the sample as a whole.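 The test compound was applied at a single concentration to cells in 96-well plates for 48 hours, and percent growth was recorded.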 A number with no mark means an inactive call. Active and inactive are the calls of the source. How the source made its calls: active means growth percent below 10; inactive means the rest.

Regarding `O=[N+]([O-])c1ccc(CO)cc1`, the growth was 98% in the assay on HCT-15 colon; 108% with HT29 colon; 108% in the assay on SNB-75 CNS; 105% with SNB-19 CNS; 105% in the assay on U251 CNS; 97.2% in the assay on PC-3 prostate. The growth in the assay with SK-MEL-5 melanoma is 101%; with UACC-62 melanoma it was 99.1%; in the assay with LOX IMVI melanoma, 99.2%; in the assay on SK-MEL-28 melanoma, 112%.

With `O=C(CCNNC(=O)c1ccncc1)NCc1ccccc1`, the growth is 81.8% in the assay with HCT-15 colon; 105% with HT29 colon; 89.4% with SNB-75 CNS; 98.1% in the assay on SNB-19 CNS; 85.4% with U251 CNS; 87.4% with PC-3 prostate. The growth with SK-MEL-5 melanoma was 89%; in the assay with UACC-62 melanoma, 88%; with LOX IMVI melanoma, 86.8%; in the assay with SK-MEL-28 melanoma, 103%.

As to `CC(C)C1CCCCC1O` (stereo not given), the growth with HCT-15 colon is 96%; in the assay with HT29 colon, 106%; in the assay with SNB-75 CNS, 108%; in the assay on SNB-19 CNS, 104%; in the assay on U251 CNS it was 100%; with PC-3 prostate, 98.3%. Moreover, the growth with SK-MEL-5 melanoma was 103%; in the assay with UACC-62 melanoma, 102%; in the assay on LOX IMVI melanoma it was 96.3%; in the assay with SK-MEL-28 melanoma, 116%.

With `COc1cc(/C=N\Nc2ccccc2)ccc1OC(=O)c1ccccc1`, the growth in the assay with HCT-15 colon was 24.4%; with HT29 colon, 72.5%; with SNB-75 CNS, 85.4%; in the assay on SNB-19 CNS it was 108%; in the assay with U251 CNS, 81.5%; in the assay with PC-3 prostate, 49.8%. Also, the growth is 74.7% in the assay with SK-MEL-5 melanoma, 24.4% in the assay on UACC-62 melanoma, 3.86% (active) in the assay with LOX IMVI melanoma and 87.6% in the assay on SK-MEL-28 melanoma.

With `N#CSc1cc(S(N)(=O)=O)ccc1N`, the growth in the assay with HCT-15 colon is 108%; in the assay with HT29 colon, 101%; with SNB-75 CNS, 85.5%; in the assay with SNB-19 CNS it was 102%; with U251 CNS, 101%; in the assay with PC-3 prostate, 109%. Also, the growth was 101% with SK-MEL-5 melanoma, 104% in the assay on UACC-62 melanoma, 99.9% in the assay with LOX IMVI melanoma and 102% in the assay with SK-MEL-28 melanoma.

Turning to `O=C(NN=C1CCCCC1)C(=O)NN=C1CCCCC1`, the growth with HCT-15 colon is 108%; in the assay with HT29 colon, 98.6%; in the assay with SNB-75 CNS, 103%; with SNB-19 CNS, 110%; in the assay with U251 CNS, 107%; in the assay on PC-3 prostate, 89%. For the same molecule, the growth in the assay on SK-MEL-5 melanoma is 99.9%; in the assay on UACC-62 melanoma it was 109%; in the assay on LOX IMVI melanoma, 113%; with SK-MEL-28 melanoma, 100%.

Turning to `O=[N+]([O-])c1ccc(Cl)c(S(=O)(=O)O)c1`, the growth is 96.6% in the assay with HCT-15 colon; 138% with HT29 colon; 85.8% with SNB-75 CNS; 106% with SNB-19 CNS; 111% with U251 CNS; 108% with PC-3 prostate. Moreover, the growth in the assay on SK-MEL-5 melanoma was 104%; with UACC-62 melanoma it was 105%; in the assay on LOX IMVI melanoma it was 102%; with SK-MEL-28 melanoma, 111%.

Take `C[N+](C)=c1ccc2nc3c(cc(Nc4ccccc4)c4ccccc43)oc-2c1`: the growth was 56.7% in the assay on HCT-15 colon; 52.2% in the assay with HT29 colon; 86.7% with SNB-75 CNS; 57.2% in the assay with SNB-19 CNS; 23.4% in the assay on U251 CNS; 47.3% in the assay with PC-3 prostate. Besides, the growth was 46.3% in the assay on SK-MEL-5 melanoma, 44.8% in the assay on UACC-62 melanoma, 30.4% in the assay with LOX IMVI melanoma and 23.5% in the assay with SK-MEL-28 melanoma.

On to `CC(C)C(C#N)(C(C)C)C(C)C`, for which the growth with HCT-15 colon was 104%; in the assay with HT29 colon, 105%; in the assay on SNB-75 CNS it was 98.6%; in the assay on SNB-19 CNS, 108%; in the assay on U251 CNS, 102%; in the assay on PC-3 prostate it was 92.7%. In addition, the growth is 101% with SK-MEL-5 melanoma, 102% in the assay with UACC-62 melanoma, 112% in the assay with LOX IMVI melanoma and 109% in the assay on SK-MEL-28 melanoma.

For `CCC(C)(O)c1ccc(C)cc1` (stereo not given), the growth is 107% with HCT-15 colon; 107% in the assay with HT29 colon; 91.7% with SNB-75 CNS; 97.8% with SNB-19 CNS; 105% with U251 CNS; 99.6% with PC-3 prostate. Also, the growth with SK-MEL-5 melanoma is 98.5%; in the assay on UACC-62 melanoma, 102%; with LOX IMVI melanoma, 106%; in the assay with SK-MEL-28 melanoma, 104%.

Take `CC(C)OC(C(=O)O)c1ccccc1` (stereo not given): the growth in the assay with HCT-15 colon was 97.8%; with HT29 colon, 109%; in the assay on SNB-75 CNS, 78.2%; with SNB-19 CNS it was 99.5%; with U251 CNS, 111%; in the assay with PC-3 prostate, 82.9%. The growth with SK-MEL-5 melanoma was 105%; with UACC-62 melanoma, 97.1%; with LOX IMVI melanoma, 88.5%; with SK-MEL-28 melanoma, 102%.

Regarding `C=CC(O)CCC` (stereo not given), the growth with HCT-15 colon was 98%; with HT29 colon it was 99.7%; in the assay on SNB-75 CNS, 95.7%; in the assay on SNB-19 CNS it was 100%; in the assay on U251 CNS, 92.8%; in the assay with PC-3 prostate, 90%. For the same molecule, the growth was 107% in the assay on SK-MEL-5 melanoma, 95.9% in the assay with UACC-62 melanoma, 98.6% in the assay on LOX IMVI melanoma and 98.3% in the assay on SK-MEL-28 melanoma.

On to `COc1cc2nn(-c3ccccc3N)nc2cc1OC`, for which the growth was 102% with HCT-15 colon; 103% with HT29 colon; 72.6% with SNB-75 CNS; 99.9% with SNB-19 CNS; 91.7% in the assay with U251 CNS; 97.8% in the assay on PC-3 prostate. Moreover, the growth in the assay on SK-MEL-5 melanoma was 98.4%; in the assay with UACC-62 melanoma, 103%; with LOX IMVI melanoma, 94.7%; in the assay on SK-MEL-28 melanoma it was 109%.

For the molecule `COS(=O)(=O)c1ccc(Br)cc1`, the growth is 104% in the assay on HCT-15 colon; 107% with HT29 colon; 89.4% with SNB-75 CNS; 98.3% with SNB-19 CNS; 89% in the assay on U251 CNS; 93.2% in the assay on PC-3 prostate. Besides, the growth in the assay on SK-MEL-5 melanoma is 104%; in the assay on UACC-62 melanoma, 85.5%; with LOX IMVI melanoma, 97.2%; in the assay with SK-MEL-28 melanoma it was 98.4%.

Turning to `O=C1C=C(O)C(=O)C=C1O`, the growth with HCT-15 colon was 107%; in the assay with HT29 colon, 105%; in the assay on SNB-75 CNS, 95.1%; in the assay with SNB-19 CNS it was 104%; in the assay with U251 CNS it was 104%; in the assay with PC-3 prostate, 101%. The growth with SK-MEL-5 melanoma was 114%; in the assay on UACC-62 melanoma, 102%; in the assay on LOX IMVI melanoma, 98.9%; in the assay on SK-MEL-28 melanoma it was 114%.

(Values after PubChem BioAssay (NCI).)
